Screening results (PubChem)
Rows were chosen to be rich in hits. Some 1.7% of all compounds tested hit in one or more screens of this group.
BH1578 lux ind: inducers of Vibrio cholerae quorum light production without autoinducers, primary screen, BH1578 luxS cqsA deficient, single point; V. cholerae BH1578 lux reporter, luminescence, 6 h; activation, % at 18.7 µM; actives 0.16% (n = 350,000); AID 588436, 2011; in the data active means activation mostly above about 9.7%, no sharp cut-off
PfHsp40 yeast: rescue of yeast from PfHsp40 toxicity, primary screen, S. cerevisiae, ATP luminescence. S. cerevisiae expressing PfHsp40, growth rescue. growth rescue, % at 12.5 µM. actives 0.68% (n = 340,000). AID 504582, 2011; in the data active means growth rescue above about 28%, passing the limit was not always enough;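 further: yeast W303a lacking pdr1 and pdr3 grown in galactose medium; growth measured after three days at 30 °C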
CCHF vOTU inh: CCHFV vOTU protease inhibitors, primary screen, biochemical, Pep-AMC substrate, fluorescence | Crimean-Congo hemorrhagic fever virus L polyprotein viral ovarian tumor (vOTU) protease … | inhibition, % at 11.5 µM | actives 0.55% (n = 370,000) | AID 651958, 2012; in the data active means inhibition above about 30%
ugtP null kill: growth inhibition of ugtP-null S. aureus, primary screen, RN4220 ugtP deletion, OD600 | 16 h | growth inhibition, % (no concentration beside the values) | actives 0.54% (n = 330,000); in the data active means growth inhibition above about 68%
Mtb hypoxia rep: PubChem AID 1159583 | M. tuberculosis hypoxia-regulated fluorescent reporter, fluorescence | fluorescence inhibition, % (no concentration beside the values) | actives 0.1% (n = 300,000); in the data active means fluorescence inhibition mostly above about 23%, no sharp cut-off; inactive means mostly below about 17%
RN4220 kill: growth inhibition of S. aureus RN4220, primary screen, OD600; actives 0.33% (n = 330,000); 16 h; inhibition, % (no concentration beside the values); AID 1259311, 2017; in the data active means inhibition above about 85%
Hits are given with their value; ! = repeats disagree.

For N#Cc1ccc(NN=Cc2cn(-c3ccccc3)nc2-c2ccccc2)c([N+](=O)[O-])c1 the results were ugtP null kill inactive, Mtb hypoxia rep inactive and RN4220 kill inactive.
Screening Nc1nonc1-n1nnc(C(=O)N/N=C/c2cccc(O)c2)c1CN1CCCC1 returned BH1578 lux ind 30.5, PfHsp40 yeast inactive and CCHF vOTU inh inactive.
Screening C=CC[C@@H](CC(=O)N[C@H](CO)Cc1ccccc1)C(=O)N[C@H](COC(=O)[C@H](CC=C)CC(=O)OC(C)(C)C)Cc1c[nH]c2ccccc12 returned BH1578 lux ind inactive, PfHsp40 yeast inactive and CCHF vOTU inh 37.
`O=C(CSc1nc2ccccc2c(=O)n1Cc1ccccc1)Nc1ccc(Br)cc1C(=O)O` gave BH1578 lux ind inactive, PfHsp40 yeast inactive, CCHF vOTU inh inactive, ugtP null kill 99, Mtb hypoxia rep inactive and RN4220 kill inactive.
For O=C(c1cc(-c2ccccc2)n[nH]1)N1CCN(S(=O)(=O)c2ccccc2)CC1 the results were BH1578 lux ind inactive, PfHsp40 yeast 30, CCHF vOTU inh inactive, ugtP null kill inactive and RN4220 kill inactive.
For Cc1cccc(C)c1NC(=O)CSc1nnc(NC(=O)CN2CCOCC2)s1 the results were BH1578 lux ind inactive, PfHsp40 yeast 63.9, CCHF vOTU inh inactive, ugtP null kill inactive and RN4220 kill inactive.
For O=C(C=Cc1cccc([N+](=O)[O-])c1)c1ccc([N+](=O)[O-])o1 the results were ugtP null kill 100 and RN4220 kill 100.
`O=C(CSc1nnc2n1CCCN2)c1ccc(Cl)cc1` gave BH1578 lux ind 32, PfHsp40 yeast inactive, CCHF vOTU inh inactive, ugtP null kill inactive, Mtb hypoxia rep inactive and RN4220 kill inactive.
For CC(C)CC1COCCS(=O)(=O)N1Cc1ccccc1F (stereo not given) the results were ugtP null kill inactive, Mtb hypoxia rep inactive and RN4220 kill inactive.
For COC(=O)C1=C(C)N(CC2CC2)C(=NCc2cc(OC)c(OC)c(OC)c2)NC1c1ccccc1 (stereo not given) the results were ugtP null kill inactive, Mtb hypoxia rep inactive and RN4220 kill inactive.
CC(=O)OCC1OC(Oc2cc(O)cc3oc(-c4ccc(O)cc4)cc(=O)c23)C(OC2OC(C)C(O)C(O)C2O)C(O)C1O (stereo not given) was read as ugtP null kill inactive, Mtb hypoxia rep inactive and RN4220 kill inactive.
Screening COc1cccc(C=NNC(=O)CNC(=O)CCc2ccccc2)c1O returned ugtP null kill inactive, Mtb hypoxia rep inactive and RN4220 kill inactive.
`CC(=O)N1c2ccc(S(=O)(=O)NCCC(=O)NCCc3ccc(C)cc3)cc2CC1C` (stereo not given) gave BH1578 lux ind inactive, PfHsp40 yeast inactive, CCHF vOTU inh inactive, ugtP null kill inactive, Mtb hypoxia rep inactive and RN4220 kill inactive.
For O=C(NCCN1CCOCC1)C1(C(F)(F)F)CC(=CCc2ccccc2)CCCO1 (stereo not given) the results were ugtP null kill inactive, Mtb hypoxia rep inactive and RN4220 kill inactive.
`COc1ccc(CC(=O)NN=C(C)c2cccs2)cc1` gave ugtP null kill inactive, Mtb hypoxia rep inactive and RN4220 kill inactive.
CC(=NNc1nc(C)cc(C)n1)c1ccc(C)o1 was read as ugtP null kill inactive and RN4220 kill inactive.
For CCCCCCCCCC[n+]1cccc2c3ccccc3ccc21 the results were BH1578 lux ind inactive, PfHsp40 yeast 133.2, CCHF vOTU inh inactive, ugtP null kill 100.0, Mtb hypoxia rep inactive and RN4220 kill 100.5.
COc1ccc(/C=C/C(=O)c2ccc(O)cc2)cc1COc1ccc(F)cc1 was read as BH1578 lux ind inactive, PfHsp40 yeast inactive, CCHF vOTU inh inactive, ugtP null kill 87.0, Mtb hypoxia rep inactive and RN4220 kill inactive.
CC(=NNC(=O)c1ccncc1)c1ccccc1 was read as ugtP null kill inactive and RN4220 kill inactive.
O=C(NN=Cc1c[nH]c2ccccc12)c1cc(-c2ccc(-c3ccccc3)cc2)n[nH]1 was read as ugtP null kill inactive, Mtb hypoxia rep inactive and RN4220 kill 87.3.
For COc1ccc(C=NNC(=O)CCCOc2ccc(Cl)cc2Cl)cc1 the results were ugtP null kill inactive, Mtb hypoxia rep inactive and RN4220 kill inactive.
O=C1CN(C(=O)COC(=O)c2c(F)cccc2Cl)c2ccccc2N1 was read as BH1578 lux ind inactive, PfHsp40 yeast inactive, CCHF vOTU inh inactive, ugtP null kill inactive, Mtb hypoxia rep 30 and RN4220 kill inactive.
Screening Cc1ccc([N+](=O)[O-])cc1-c1[nH]c(-c2ccc(O)c(O)c2)nc1-c1ccccc1 returned BH1578 lux ind 25.0, PfHsp40 yeast inactive, CCHF vOTU inh inactive, ugtP null kill inactive, Mtb hypoxia rep inactive and RN4220 kill inactive.
Screening CCN(CC)CCOc1ccc(C(=C(Cl)c2ccccc2)c2ccccc2)cc1 returned ugtP null kill inactive and RN4220 kill 97!.
For N#Cc1sc2nc(-c3ccccc3)cc(-c3ccco3)c2c1N the results were BH1578 lux ind inactive, PfHsp40 yeast inactive, CCHF vOTU inh 59, ugtP null kill inactive, Mtb hypoxia rep inactive and RN4220 kill inactive.
For CC(=O)Nc1ccc(NC2=C(Cl)C(=O)c3ccccc3C2=O)cc1 the results were CCHF vOTU inh inactive, ugtP null kill inactive, Mtb hypoxia rep inactive and RN4220 kill inactive.
For Cc1oc2c(c1C(=O)NCc1cccnc1)C(=O)c1ccccc1C2=O the results were ugtP null kill inactive, Mtb hypoxia rep inactive and RN4220 kill 91.3.
CCOc1cc(S(=O)(=O)NC2CCCCCC2)ccc1F was read as BH1578 lux ind inactive, PfHsp40 yeast 47.6, CCHF vOTU inh inactive, ugtP null kill inactive and RN4220 kill inactive.
Screening COC(=O)NN=Cc1ccccc1OCc1ccccc1 returned ugtP null kill inactive, Mtb hypoxia rep inactive and RN4220 kill inactive.
`CCOC(=O)c1nn(-c2ccccc2)c(=O)c2c(N)scc12` gave BH1578 lux ind inactive, PfHsp40 yeast inactive, CCHF vOTU inh 37.1, ugtP null kill inactive, Mtb hypoxia rep inactive and RN4220 kill inactive.
For CCNC(=O)c1c(O)c2ccccc2[nH]c1=O the results were BH1578 lux ind inactive, PfHsp40 yeast inactive, CCHF vOTU inh inactive, ugtP null kill inactive, Mtb hypoxia rep inactive and RN4220 kill inactive.
Screening O=C(NCc1ccccc1)c1ccc(C=NO)nc1 returned ugtP null kill inactive, Mtb hypoxia rep inactive and RN4220 kill inactive.
C=C(C)CSc1nc(N)cc(=O)[nH]1 was read as BH1578 lux ind 17, PfHsp40 yeast inactive and CCHF vOTU inh inactive.
